In PubChem BioAssay (NCI):
Compounds without any hit were thinned out: in the full panel of roughly 83,000, 20% have a hit.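 Method: cells in 96-well plates; compound added at one concentration; 48 h incubation; percent growth measured; values under 10 scored active.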 A number with no mark means an inactive call. Calls of active or inactive are those of the source.

Legend:
Test in all cases: NCI-60 one-dose screen, 48 h (100 = growth as untreated, 0 = no growth, -100 = all killed)
Settings in all cases: 10 µM unless noted
NCI-H23 lung = system: NCI-H23 lung
NCI-H226 lung = system: NCI-H226 lung
NCI-H322M lung = system: NCI-H322M lung
HOP-62 NSCLC = system: HOP-62 NSCLC
NCI-H460 lung = system: NCI-H460 lung
HOP-92 NSCLC = system: HOP-92 NSCLC
NCI-H522 lung = system: NCI-H522 lung
A549/ATCC NSCLC = system: A549/ATCC NSCLC
786-0 renal = system: 786-0 renal
COLO 205 colon = system: COLO 205 colon

SMILES	growth (NCI-H23 lung)	growth (NCI-H226 lung)	growth (NCI-H322M lung)	growth (HOP-62 NSCLC)	growth (NCI-H460 lung)	growth (HOP-92 NSCLC)	growth (NCI-H522 lung)	growth (A549/ATCC NSCLC)	growth (786-0 renal)	growth (COLO 205 colon)
Cn1c(=O)c2c(nc(Cl)n2CCl)n(C)c1=O	3.75% (active)	120%	103%	115%	111%	97.6%	84.8%	106%	90.4%	60.8%
CCN1CCN(c2cc(C)nc(NCc3cc(Nc4ccnc5cc(Cl)ccc45)ccc3F)n2)CC1	56%	83.7%	90.2%	52.3%	61.8%	62.9%	106%	74.6%	85%	-86.2% (active)
C[C@@H]1N=C(c2ccc3ccccc3n2)Nc2nc3ccccn3c2C1=O	86.3%	94.4%	97.3%	75.1%	97.2%	97.2%	102%	105%	98.3%	113%
CCCCCCN(CCCCCC)c1ccc(/C=C2/SC(=O)N(c3nc(N4CCCC4)nc(N4CCCC4)n3)C2=O)c(C)c1	47.2%	92.5%	99%	119%	57.5%	-3.12% (active)	53.2%	54.2%	63.5%	82.1%
Cc1occc1-c1n[nH]c(=S)n1N1C(=O)CSC1=S	102%	98.7%	99.4%	104%	104%	103%	89.3%	103%	100%	111%
Clc1cccc(Cl)c1/C=C/c1cc(/C=C/c2c(Cl)cccc2Cl)[nH]n1	43.6%	30.6%	38.2%	49.7%	11.4%	102%	-9.35% (active)	38.7%	23.1%	17.7%
COc1nc(N(C)O)nc(N(C)O)n1	43.9%	49.3%	37.7%	26.6%	8.71% (active)	52.8%	56.5%	33.7%	8.76% (active)	19.6%
Cc1ccc(/C=C2\C(=O)N(C)c3ccc(S(=O)(=O)Nc4ccc(C(C)(C)C)cc4)cc32)s1	64.1%	86%	58.7%	31.8%	32.1%	60%	43.4%	33.1%	40.1%	70.9%
O=c1[nH]nc(-c2ccccc2)c2c(-c3ccccc3)onc12	50.4%	55.4%	59.8%	34.4%	17%	-6.41% (active)	-22.5% (active)	58.5%	45%	11.3%
COc1ccc(-c2cc(-c3cc(OC)c(OC)c(OC)c3)c(C#N)c(N3CCOCC3)n2)cc1O	-6.35% (active)	108%	65.5%	68.4%	48.1%	42.8%	58.4%	65.8%	68.9%	97.2%
Cc1cc(NCc2cc(Nc3ccnc4cc(Cl)ccc34)ccc2F)nc(Cl)n1	32.8%	52.4%	71.9%	54.5%	48.4%	31.9%	36.2%	56.7%	50.7%	44.2%
c1csc(-c2c3ccc(=[N+]4CCCCC4)cc-3oc3cc(N4CCCCC4)ccc23)c1	-71.3% (active)	-81.7% (active)	-78.5% (active)	-60.6% (active)	-57.3% (active)	-64.7% (active)	-70% (active)	-56.2% (active)	-92.5% (active)	-61.5% (active)
O=C(CSc1nnc(-c2ccc(NC(=O)c3cccnc3)cc2)o1)Nc1cccc(Br)c1	92.8%	97.7%	97.2%	99.2%	103%	88.7%	41.4%	95.1%	94.2%	88.4%
COc1cccc(C(=O)NCCCNc2cc(-c3cn(-c4ccccc4)nc3-c3cccc(OC)c3)ccn2)c1	45.4%	54.6%	99.6%	66%	48.8%	45.3%	46.1%	29.9%	36.6%	40%
C=C(C)[C@@H]1CC[C@]2(C(=O)NC3CCCCC3)CC[C@]3(C)[C@H](CC[C@@H]4[C@@]5(C)CCCNC(C)(C)[C@@H]5CC[C@]43C)[C@@H]12	76.7%	63%	65.7%	80.4%	-56.5% (active)	62.3%	60%	41.2%	62.7%	-63.1% (active)
CC(C)(C)n1cc(-c2ccnc(NCCCNS(=O)(=O)c3ccccc3)c2)c(-c2ccccc2)n1	76.9%	82.5%	88.9%	90.7%	78.9%	24.5%	74.6%	63.5%	56.4%	57.4%
Cc1nn(-c2ccccc2)c(Oc2ccc(Cl)cc2)c1/C=N\N=c1/sc2ccccc2n1C	88.9%	84.3%	83.8%	86.7%	85%	71.9%	68%	86.1%	96.3%	93%
COC(=O)[C@]12CC[C@@H](C)[C@H](C)[C@@H]1C1=CC[C@@H]3[C@@]4(C)C(C=O)=C[C@@](C)(COS(C)(=O)=O)C4[C@H](O)C[C@@]3(C)[C@]1(C)CC2 (stereo not given in full)	-50.1% (active)	-67.2% (active)	-1.44% (active)	-63.6% (active)	-58.2% (active)	-74.3% (active)	-82.6% (active)	-67.1% (active)	-91.5% (active)	-70.8% (active)
Cc1ccc(C(=NN=C(N)N)c2ccc(C)cc2)cc1	-14.5% (active)	12.3%	30.5%	13.1%	2.86% (active)	-0.938% (active)	-13.8% (active)	11.1%	-25% (active)	-83.2% (active)
COc1cc(/C=C2\C(=O)ON=C2C)cc(OC)c1OC	98.6%	100%	95.1%	97%	110%	87.8%	98.5%	96.1%	103%	105%
CC/C=C\C[C@H](O)C/C=C1/C(=O)C=C[C@@H]1C/C=C\CCCC(=O)OC	-7.41% (active)	-34.5% (active)	29.3%	-32% (active)	-46.3% (active)	-20.5% (active)	-69.6% (active)	-21.4% (active)	-49.6% (active)	-52.1% (active)
